Source: the supplement of paper PMC10849652
About 8,800 targets were measured; listed, in parts, are those with a hit and a random draw of the rest. About 0.5% of all pairs of compound and target were hits.

Legend:
Assay in all cases: log2 fold change, soluble protein after heating vs DMSO (PISA); higher = thermal stabilisation; K562 lysate, 10 uM; active = over 0.2 and 3.5 SD of the protein, either way, in both replicates (recomputed)
[1] = compound: Cc1cn(-c2cc(NC(=O)c3ccc(C)c(Nc4nccc(-c5cccnc5)n4)c3)cc(C(F)(F)F)c2)cn1 [nilotinib]
How it was run: (§1)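 Quantification was by TMTpro 16plex LC-MS/MS with equalised channel sums, applied to the supernatant after 21,000xg for 90 min. Samples were crude K562 extract at 1 mg/mL protein in PBS pH 7.4 with 1 mM MgCl2, treated with 10 μM compound for 30 min, heated for 3 min across 48°C-58°C, pooled and brought to 0.5% NP-40 at 4°C. Values are log-two fold changes in thermal stability relative to solvent controls, from duplicates.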

[2] = compound: Cc1nc(Nc2n[nH]c3c2CN(C(=O)N[C@H](CN(C)C)c2ccccc2)C3(C)C)c2sccc2n1
How it was run: as §1

[3] = compound: Cc1nc(Nc2ncc(C(=O)Nc3c(C)cccc3Cl)s2)cc(N2CCN(CCO)CC2)n1 [dasatinib]
How it was run: as §1

[4] = compound: Cc1ncc(-c2ccnc(Nc3ccc(S(C)(=O)=O)cc3)n2)n1C(C)C
How it was run: as §1

[5] = compound: Cn1cc(-c2ccc3c(c2)CCN3C(=O)Cc2cccc(C(F)(F)F)c2)c2c(N)ncnc21
How it was run: as §1

[6] = compound: Cn1cc(CNCC2CCN(c3ncc(C(=O)NO)cn3)CC2)c2ccccc21 [quisinostat]
How it was run: as §1

[7] = compound: Cn1cncc1[C@@](N)(c1ccc(Cl)cc1)c1ccc2c(c1)c(-c1cccc(Cl)c1)cc(=O)n2C [tipifarnib]
How it was run: as §1

[8] = compound: NC(=O)Nc1cc(-c2cccc(F)c2)sc1C(=O)N[C@H]1CCCNC1
How it was run: as §1

[9] = compound: NC(=O)c1cnc(N[C@@H]2CCCC[C@@H]2N)nc1Nc1cccc(-n2nccn2)c1
How it was run: as §1

[10] = compound: NC1(c2ccc(-c3nc4ccn5c(=O)[nH]nc5c4cc3-c3ccccc3)cc2)CCC1
How it was run: as §1

Measured: log2 fold change

KLHL36 (UniProt Q8N4N3)
inactive: [1] 0.012 | [2] -0.104 | [3] -0.021 | [4] 0.027 | [5] 0.049 | [6] 0.043 | [7] 0.067 | [8] 0.007 | [9] -0.023 | [10] -0.014

MCU (UniProt Q8NE86)
inactive: [1] -0.044 | [2] 0.012 | [3] -0.065 | [4] 0.072 | [5] 0.006 | [6] -0.054 | [7] -0.096 | [8] 0.011 | [9] 0.025 | [10] -0.085

MIF (UniProt P14174)
inactive: [1] 0.036 | [2] -0.042 | [3] 0.001 | [4] -0.007 | [5] -0.009 | [6] 0.058 | [7] 0.061 | [8] 0.035 | [9] 0 | [10] 0.033

LZTR1 (UniProt Q8N653)
inactive: [1] 0.016 | [2] 0.014 | [3] -0.063 | [4] -0.068 | [5] 0.008 | [6] -0.029 | [7] -0.036 | [8] 0.099 | [9] -0.033 | [10] -0.019

LSG1 (UniProt Q9H089)
inactive: [1] 0.003 | [2] 0.015 | [3] 0.102 | [4] 0.026 | [5] 0.137 | [6] -0.091 | [7] -0.004 | [8] 0.115 | [9] -0.014 | [10] 0.032

MAP2K4 isoform 2 (UniProt P45985)
UniProt P45985, sequence (P45985 whole entry, looked up): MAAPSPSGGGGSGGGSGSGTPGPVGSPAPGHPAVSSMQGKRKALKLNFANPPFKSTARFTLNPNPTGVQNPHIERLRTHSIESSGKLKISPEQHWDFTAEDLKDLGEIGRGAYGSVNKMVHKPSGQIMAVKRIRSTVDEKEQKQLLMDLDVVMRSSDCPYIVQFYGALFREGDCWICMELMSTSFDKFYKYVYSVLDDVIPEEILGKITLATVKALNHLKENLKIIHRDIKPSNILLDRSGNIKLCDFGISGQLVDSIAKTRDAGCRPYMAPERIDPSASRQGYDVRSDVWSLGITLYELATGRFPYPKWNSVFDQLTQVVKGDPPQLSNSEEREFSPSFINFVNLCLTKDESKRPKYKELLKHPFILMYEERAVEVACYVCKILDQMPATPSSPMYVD
inactive: [1] -0.013 | [2] 0.052 | [3] -0.014 | [4] 0.248 | [5] 0.046 | [6] -0.112 | [7] -0.023 | [8] 0.019 | [9] 0.063 | [10] 0

KIFC1 (UniProt Q9BW19)
inactive: [1] -0.008 | [2] 0.003 | [3] -0.031 | [4] -0.002 | [5] 0.034 | [6] -0.055 | [7] 0.006 | [8] 0.001 | [9] -0.024 | [10] -0.025

KIF11 (UniProt P52732)
UniProt P52732, sequence (P52732 whole entry, looked up): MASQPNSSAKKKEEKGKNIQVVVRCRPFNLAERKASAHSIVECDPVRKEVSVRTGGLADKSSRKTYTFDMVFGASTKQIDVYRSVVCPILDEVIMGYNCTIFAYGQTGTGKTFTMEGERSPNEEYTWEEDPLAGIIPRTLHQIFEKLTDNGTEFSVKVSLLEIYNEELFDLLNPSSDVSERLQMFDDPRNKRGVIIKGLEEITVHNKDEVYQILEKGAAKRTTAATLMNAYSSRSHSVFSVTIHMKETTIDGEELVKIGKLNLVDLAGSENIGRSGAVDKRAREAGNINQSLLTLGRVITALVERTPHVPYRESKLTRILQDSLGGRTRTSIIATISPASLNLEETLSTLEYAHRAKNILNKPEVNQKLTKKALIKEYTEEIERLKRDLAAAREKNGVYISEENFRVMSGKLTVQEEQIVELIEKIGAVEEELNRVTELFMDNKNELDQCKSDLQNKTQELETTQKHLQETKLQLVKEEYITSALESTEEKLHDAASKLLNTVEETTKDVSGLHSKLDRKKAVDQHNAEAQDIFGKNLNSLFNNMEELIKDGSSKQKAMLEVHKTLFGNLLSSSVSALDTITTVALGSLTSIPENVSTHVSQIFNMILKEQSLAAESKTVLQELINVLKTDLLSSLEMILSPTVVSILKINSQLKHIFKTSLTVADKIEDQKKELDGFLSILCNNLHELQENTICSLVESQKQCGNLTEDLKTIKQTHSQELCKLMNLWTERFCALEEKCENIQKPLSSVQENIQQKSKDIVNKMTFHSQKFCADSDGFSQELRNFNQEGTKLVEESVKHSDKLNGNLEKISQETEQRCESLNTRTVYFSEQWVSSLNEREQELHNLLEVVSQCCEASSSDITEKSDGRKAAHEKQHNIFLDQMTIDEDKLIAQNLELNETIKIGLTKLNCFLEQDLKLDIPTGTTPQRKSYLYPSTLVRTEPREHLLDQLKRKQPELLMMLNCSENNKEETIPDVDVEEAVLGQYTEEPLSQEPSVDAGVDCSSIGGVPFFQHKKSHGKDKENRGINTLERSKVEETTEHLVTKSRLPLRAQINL
inactive: [1] -0.016 | [2] 0.003 | [3] -0.021 | [4] -0.018 | [5] 0.034 | [6] -0.022 | [7] -0.007 | [8] 0.006 | [9] 0 | [10] 0

LRPPRC (UniProt P42704)
inactive: [1] -0.019 | [2] -0.004 | [3] -0.062 | [4] 0.012 | [5] 0.056 | [6] -0.003 | [7] -0.027 | [8] 0.052 | [9] 0.047 | [10] 0.004

KMT2A isoform 3 (UniProt Q03164)
inactive: [1] 0.098 | [3] 0.017 | [4] 0.154 | [5] 0.056 | [6] -0.156 | [7] -0.178 | [8] 0.032 | [9] 0.133 | [10] -0.037
active: [2] -0.428

MPP1 (UniProt Q00013)
inactive: [1] -0.017 | [2] -0.014 | [3] -0.011 | [4] 0.011 | [5] 0.007 | [6] 0.017 | [7] 0 | [8] 0.024 | [9] 0.017 | [10] 0

MACROD1 (UniProt Q9BQ69)
UniProt Q9BQ69, sequence (Q9BQ69 whole entry, looked up): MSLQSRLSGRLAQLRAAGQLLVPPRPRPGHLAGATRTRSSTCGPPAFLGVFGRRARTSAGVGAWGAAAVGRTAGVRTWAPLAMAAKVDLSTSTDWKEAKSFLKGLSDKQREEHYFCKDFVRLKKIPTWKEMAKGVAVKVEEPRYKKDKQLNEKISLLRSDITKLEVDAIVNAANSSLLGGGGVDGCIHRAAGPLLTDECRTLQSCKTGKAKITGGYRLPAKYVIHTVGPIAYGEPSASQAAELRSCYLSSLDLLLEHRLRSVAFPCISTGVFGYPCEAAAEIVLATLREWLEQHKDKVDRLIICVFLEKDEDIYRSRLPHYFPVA
inactive: [1] 0.036 | [2] -0.099 | [3] -0.066 | [4] 0.021 | [5] 0.055 | [6] -0.083 | [7] 0.005 | [8] 0.022 | [9] -0.006 | [10] -0.024

MED13L (UniProt Q71F56)
inactive: [1] 0.06 | [2] -0.056 | [3] 0.017 | [4] 0.032 | [5] 0.045 | [6] -0.055 | [7] -0.012 | [8] 0.069 | [9] 0.014 | [10] 0.015

MRPL10 isoform 2 (UniProt Q7Z7H8)
inactive: [1] 0.009 | [2] 0.016 | [3] -0.019 | [4] 0.025 | [5] 0.054 | [6] -0.22 | [7] -0.017 | [8] 0.015 | [9] 0.024 | [10] -0.011

MAD2L1BP isoform 3 (UniProt Q15013)
inactive: [1] -0.028 | [2] 0.108 | [3] 0.016 | [4] -0.007 | [5] -0.026 | [6] -0.066 | [7] 0.018 | [8] -0.019 | [9] 0.048 | [10] -0.056

LARS (UniProt Q9P2J5)
inactive: [1] 0.012 | [2] 0.003 | [3] -0.065 | [4] -0.012 | [5] 0.038 | [6] -0.005 | [7] -0.006 | [8] 0.034 | [9] 0 | [10] -0.024

KPNA4 (UniProt O00629)
inactive: [1] -0.013 | [2] 0.006 | [3] 0.063 | [4] 0.018 | [5] 0.003 | [6] -0.088 | [7] -0.033 | [8] -0.012 | [9] 0 | [10] -0.058

MED28 (UniProt Q9H204)
inactive: [1] 0.053 | [2] 0.053 | [3] -0.004 | [4] 0.053 | [5] -0.006 | [6] -0.007 | [7] 0.015 | [8] -0.013 | [9] -0.005 | [10] -0.014

KRAS (UniProt P01116)
inactive: [1] 0.034 | [2] -0.014 | [3] 0.049 | [4] 0.018 | [5] -0.015 | [6] 0.042 | [7] 0.129 | [8] -0.001 | [9] 0.005 | [10] -0.032

MME (UniProt P08473)
inactive: [1] -0.09 | [2] 0.082 | [4] 0.021 | [5] 0.104 | [6] -0.02 | [7] -0.031 | [8] 0.085 | [9] 0.061 | [10] -0.014
active: [3] -0.513

MFF isoform 2 (UniProt Q9GZY8)
inactive: [1] -0.025 | [2] -0.039 | [3] -0.005 | [4] 0.008 | [5] -0.012 | [6] 0.002 | [7] -0.004 | [8] 0.007 | [9] 0.016 | [10] -0.026

LRRC40 (UniProt Q9H9A6)
UniProt Q9H9A6, sequence (Q9H9A6 whole entry, looked up): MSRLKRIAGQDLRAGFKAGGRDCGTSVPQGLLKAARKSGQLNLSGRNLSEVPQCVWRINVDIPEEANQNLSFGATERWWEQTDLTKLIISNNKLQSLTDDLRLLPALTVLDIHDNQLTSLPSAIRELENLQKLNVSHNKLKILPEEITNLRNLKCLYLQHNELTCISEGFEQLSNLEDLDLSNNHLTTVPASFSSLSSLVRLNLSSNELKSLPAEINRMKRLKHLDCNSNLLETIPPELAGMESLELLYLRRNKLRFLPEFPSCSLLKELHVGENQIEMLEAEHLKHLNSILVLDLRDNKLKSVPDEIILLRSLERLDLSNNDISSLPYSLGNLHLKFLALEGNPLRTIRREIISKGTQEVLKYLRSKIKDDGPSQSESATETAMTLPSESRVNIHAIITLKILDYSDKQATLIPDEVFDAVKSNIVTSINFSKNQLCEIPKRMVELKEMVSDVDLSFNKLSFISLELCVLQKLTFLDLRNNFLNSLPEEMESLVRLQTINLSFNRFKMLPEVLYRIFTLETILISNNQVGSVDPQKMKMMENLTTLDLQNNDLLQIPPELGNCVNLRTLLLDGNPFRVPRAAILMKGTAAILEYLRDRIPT
inactive: [1] -0.008 | [2] -0.01 | [3] -0.012 | [4] -0.035 | [5] 0.017 | [6] 0.032 | [7] -0.032 | [8] 0.004 | [9] 0.004 | [10] 0.029

MCMBP isoform 2 (UniProt Q9BTE3)
inactive: [1] 0.152 | [2] -0.039 | [3] 0.099 | [4] -0.144 | [5] -0.099 | [6] -0.076 | [7] 0.066 | [8] -0.041 | [9] 0.082 | [10] -0.118

MMS19 isoform 8 (UniProt Q96T76)
inactive: [1] -0.014 | [2] 0.019 | [3] -0.043 | [4] 0.018 | [5] -0.011 | [6] -0.056 | [7] -0.002 | [8] 0.053 | [9] 0.014 | [10] 0.004

MPDZ (UniProt O75970)
inactive: [1] -0.097 | [2] 0.245 | [3] -0.082 | [4] -0.059 | [5] -0.049 | [6] -0.084 | [7] 0.328 | [8] -0.057 | [9] -0.041 | [10] 0.112

LETM1 (UniProt O95202)
inactive: [1] 0.038 | [2] -0.021 | [3] -0.008 | [4] 0.048 | [5] 0.007 | [6] 0.043 | [7] 0.008 | [8] -0.012 | [9] -0.011 | [10] -0.024

MAST4 (UniProt O15021)
UniProt O15021, sequence (O15021 whole entry, looked up): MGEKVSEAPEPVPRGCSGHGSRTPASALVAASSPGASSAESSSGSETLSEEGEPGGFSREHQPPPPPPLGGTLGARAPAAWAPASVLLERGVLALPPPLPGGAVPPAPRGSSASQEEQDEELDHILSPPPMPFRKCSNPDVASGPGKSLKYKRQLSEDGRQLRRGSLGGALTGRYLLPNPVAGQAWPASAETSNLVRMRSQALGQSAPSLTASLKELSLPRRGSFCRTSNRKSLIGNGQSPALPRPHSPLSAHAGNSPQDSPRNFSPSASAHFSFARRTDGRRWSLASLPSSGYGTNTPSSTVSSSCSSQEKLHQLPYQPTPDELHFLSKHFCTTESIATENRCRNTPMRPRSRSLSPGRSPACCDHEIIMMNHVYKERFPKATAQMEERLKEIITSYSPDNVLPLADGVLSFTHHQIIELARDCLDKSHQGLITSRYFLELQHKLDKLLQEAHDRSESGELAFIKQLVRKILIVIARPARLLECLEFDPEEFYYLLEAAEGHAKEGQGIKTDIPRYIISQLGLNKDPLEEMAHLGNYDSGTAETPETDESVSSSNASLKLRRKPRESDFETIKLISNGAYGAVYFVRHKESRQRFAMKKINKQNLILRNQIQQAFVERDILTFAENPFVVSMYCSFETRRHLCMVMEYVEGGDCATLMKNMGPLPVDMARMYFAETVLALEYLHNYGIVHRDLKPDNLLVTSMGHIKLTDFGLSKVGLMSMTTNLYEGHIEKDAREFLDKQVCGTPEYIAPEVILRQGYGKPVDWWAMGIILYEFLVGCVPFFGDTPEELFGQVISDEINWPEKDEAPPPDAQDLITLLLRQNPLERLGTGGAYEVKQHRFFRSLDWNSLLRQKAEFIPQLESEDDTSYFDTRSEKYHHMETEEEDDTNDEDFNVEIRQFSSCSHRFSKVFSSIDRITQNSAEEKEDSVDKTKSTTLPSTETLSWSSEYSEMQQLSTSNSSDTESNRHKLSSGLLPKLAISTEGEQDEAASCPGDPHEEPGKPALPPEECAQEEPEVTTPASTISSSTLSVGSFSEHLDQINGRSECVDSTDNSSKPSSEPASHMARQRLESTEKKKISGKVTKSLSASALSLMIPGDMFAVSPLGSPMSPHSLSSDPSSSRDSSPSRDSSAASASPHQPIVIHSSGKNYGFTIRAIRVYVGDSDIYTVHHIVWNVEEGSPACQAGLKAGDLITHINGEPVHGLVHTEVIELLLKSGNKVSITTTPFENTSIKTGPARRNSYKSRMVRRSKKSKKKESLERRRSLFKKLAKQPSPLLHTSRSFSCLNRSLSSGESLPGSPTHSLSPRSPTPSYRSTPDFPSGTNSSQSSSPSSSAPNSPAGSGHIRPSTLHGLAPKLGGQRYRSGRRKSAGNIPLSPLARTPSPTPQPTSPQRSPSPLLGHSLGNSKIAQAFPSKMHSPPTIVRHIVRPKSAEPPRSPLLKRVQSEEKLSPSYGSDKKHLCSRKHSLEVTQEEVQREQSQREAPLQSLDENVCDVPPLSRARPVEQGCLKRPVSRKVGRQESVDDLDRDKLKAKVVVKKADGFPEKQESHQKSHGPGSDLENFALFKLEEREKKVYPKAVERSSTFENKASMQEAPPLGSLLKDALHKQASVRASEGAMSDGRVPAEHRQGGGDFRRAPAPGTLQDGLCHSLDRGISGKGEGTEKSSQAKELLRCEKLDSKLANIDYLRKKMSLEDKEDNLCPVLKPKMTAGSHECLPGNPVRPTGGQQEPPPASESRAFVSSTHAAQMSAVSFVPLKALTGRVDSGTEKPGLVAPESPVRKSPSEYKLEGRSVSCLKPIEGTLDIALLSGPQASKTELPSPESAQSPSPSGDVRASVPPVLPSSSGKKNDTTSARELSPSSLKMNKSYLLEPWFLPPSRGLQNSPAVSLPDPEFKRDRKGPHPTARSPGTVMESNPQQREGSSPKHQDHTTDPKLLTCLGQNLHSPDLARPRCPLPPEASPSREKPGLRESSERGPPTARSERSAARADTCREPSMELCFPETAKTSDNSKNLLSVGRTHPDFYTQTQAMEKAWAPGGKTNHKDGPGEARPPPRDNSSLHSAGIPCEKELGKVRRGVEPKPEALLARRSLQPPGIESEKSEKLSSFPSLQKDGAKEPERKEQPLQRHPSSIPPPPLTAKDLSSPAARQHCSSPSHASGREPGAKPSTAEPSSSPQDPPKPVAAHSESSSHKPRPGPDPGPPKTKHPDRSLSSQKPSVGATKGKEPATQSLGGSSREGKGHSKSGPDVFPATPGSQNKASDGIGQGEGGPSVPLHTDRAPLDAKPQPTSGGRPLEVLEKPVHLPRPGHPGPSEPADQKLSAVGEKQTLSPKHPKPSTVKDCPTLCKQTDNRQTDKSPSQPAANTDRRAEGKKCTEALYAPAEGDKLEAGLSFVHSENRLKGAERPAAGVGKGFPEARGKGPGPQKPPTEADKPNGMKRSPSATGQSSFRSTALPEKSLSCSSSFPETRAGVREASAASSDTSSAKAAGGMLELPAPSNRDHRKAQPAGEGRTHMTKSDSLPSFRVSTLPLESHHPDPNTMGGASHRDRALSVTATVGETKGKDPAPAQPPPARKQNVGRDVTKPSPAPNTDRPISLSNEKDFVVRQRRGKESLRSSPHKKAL
inactive: [1] -0.078 | [2] 0.114 | [3] 0.001 | [4] 0.08 | [5] 0.04 | [6] 0.104 | [7] 0.012 | [8] 0.073 | [9] 0.021 | [10] 0.059
